Measurements: PubChem BioAssay
Activity calls are given as the source filed them. Unless noted, the rule behind the calls is not given here.

Tests used:
[1] = system: Wnt5a (protein binding on small-molecule microarray); assay: small molecules binding Wnt5a protein – biophysical, small-molecule microarray, 635/667 nm fluorescence, primary screen (AID 1142); details: 635 nm fluorescence, higher = more signal;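 note: fluorescence read at 667 nm with signal to noise per printed feature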
[2] = ATP-based viability of Huh7 replicon cells – cell-based, CellTiter-Glo luminescence, basal, 48 h, cytotoxicity control for HCV replication inhibitor project, primary screen (AID 1143); details: higher = more signal, called active from +8 up or from −8 down;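 note: Huh7 hepatoma cells carrying a hepatitis C replication reporter with no stimulus; test concentration not given here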
[3] = Pseudomonas biofilm growth suppression – PAO1 strain, BacTiter-Glo luminescence, LB-PBS, primary screen (AID 1144); details: P. aeruginosa PAO1 biofilm, 12 h, higher = more signal
[4] = basal CRE-LacZ reporter activity in PC12 – cell-based, unstimulated, primary screen (AID 1145); details: no forskolin, luminescence, 4.5 h, higher = more signal, called active from +8 up or from −8 down
[5] = forskolin-driven CRE-LacZ activity in PC12 – cell-based, CRE-LacZ reporter, forskolin-stimulated, primary screen (AID 1146); details: luminescence, 4.5 h, higher = more signal, called active from +8 up or from −8 down;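 note: PC12 cells with 6xCRE LacZ reporter stimulated by forskolin 10 µM; beta-galactosidase reporter signal reflecting CREB driven transcription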
[6] = biological target: Streptavidin (Streptomyces avidinii) (UniProt P22629); assay: compounds binding control protein streptavidin – biophysical, small-molecule microarray, 635/667 nm fluorescence, artefact control for SMM compound annotation, primary screen (AID 1147); details: higher = more signal;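 note: signal reflects streptavidin binding to arrayed compounds as a control protein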
Sequence of Streptavidin (Streptomyces avidinii) (P22629 whole entry, looked up): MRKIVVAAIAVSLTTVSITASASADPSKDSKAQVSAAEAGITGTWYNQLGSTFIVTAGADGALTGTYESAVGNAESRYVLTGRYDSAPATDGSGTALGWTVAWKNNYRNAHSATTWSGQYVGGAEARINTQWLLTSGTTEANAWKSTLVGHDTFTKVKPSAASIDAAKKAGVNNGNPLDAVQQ

[7] = probe aInhba binding on compound microarray – biochemical, small-molecule microarray, 635/667 nm fluorescence, primary screen (AID 1148); details: higher = more signal;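 note: score merges 667nm spot fluorescence with signal-to-noise for antibody binding to printed compounds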
[8] = biological target: Torsin-1A (Homo sapiens) (UniProt O14656); assay: TOR1A wild-type binding on microarray – cell lysate, small-molecule microarray, lysate, 635/667 nm, primary screen (AID 1149); details: COS7 hTOR1A-WT lysate, 635 nm fluorescence, higher = more signal
Sequence of Torsin-1A (Homo sapiens) (O14656 whole entry, looked up): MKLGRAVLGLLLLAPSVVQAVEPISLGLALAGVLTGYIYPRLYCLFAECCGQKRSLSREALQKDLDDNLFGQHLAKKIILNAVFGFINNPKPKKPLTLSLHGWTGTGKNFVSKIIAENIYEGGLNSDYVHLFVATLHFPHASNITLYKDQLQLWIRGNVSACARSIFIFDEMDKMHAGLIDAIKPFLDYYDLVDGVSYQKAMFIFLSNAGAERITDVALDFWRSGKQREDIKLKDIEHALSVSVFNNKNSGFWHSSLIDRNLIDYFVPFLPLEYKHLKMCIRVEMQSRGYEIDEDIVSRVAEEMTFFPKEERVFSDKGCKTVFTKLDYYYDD

[9] = biological target: Torsin-1A (Homo sapiens) (UniProt O14656); assay: torsin A mutant lysate binding on microarrays – cell lysate, small-molecule microarray, COS7 lysate, 635/667 nm fluorescence, primary screen (AID 1150); details: COS7 hTOR1A mutant lysate, 635 nm fluorescence, higher = more signal;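 note: score pools 667 nm emission and signal to noise measuring lysate protein binding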
[10] = system: Sonic hedgehog protein (Shh); assay: Sonic hedgehog microarray binding compounds – biochemical, small-molecule microarray, 635/667 nm fluorescence, primary screen (AID 1151); details: 635 nm fluorescence, higher = more signal;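 note: Shh protein binding to compounds spotted on small-molecule microarray slides; score combines spot fluorescence intensity with signal-to-noise across triplicate slides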
[11] = optical density shifts of acrAB sulA E. coli – strain DRC41, OD650, 48 h, E. coli filamentation inducer project, primary screen (AID 1152); details: higher = more signal, called active from +8 up or from −8 down;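 note: E. coli MC1000 strain DRC41 lacking acrAB efflux pump and sulA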
[12] = probe aLefty1 binding on compound microarray – biochemical, small-molecule microarray, 635/667 nm fluorescence, primary screen (AID 1153); details: higher = more signal;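 note: score merges spot fluorescence with signal-to-noise ratio from the scanned slide images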
[13] = plasmodial surface anion channel blockers, osmotic lysis – cell-based, P. falciparum Indochina, OD700, 1 h, primary screen (AID 1154); details: P. falciparum Indochina infected RBC osmotic lysis, higher = more signal, called active from +8 up or from −8 down
[14] = plasmodial surface anion channel blockers, osmotic lysis – cell-based, P. falciparum Indochina, OD700, 2 h, primary screen (AID 1155);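 note: lysis reports solute entry through the parasite surface anion channel PSAC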; details: P. falciparum Indochina infected erythrocytes, higher = more signal, called active from +8 up or from −8 down
[15] = changes in parasitized red cell lysis, either direction – P. falciparum Indochina, OD700, 3 h, PSAC antagonist project, primary screen (AID 1156); details: P. falciparum-infected erythrocytes, osmotic lysis, higher = more signal, called active from +8 up or from −8 down
[16] = plasmodial surface anion channel blockers, osmotic lysis – cell-based, P. falciparum Indochina, OD700, 18 h, primary screen (AID 1157); details: P. falciparum Indochina infected erythrocytes, osmotic lysis OD700, 18 h; higher = more signal, called active from +8 up or from −8 down
[17] = S6 kinase pathway phospho-S6 level changes – cell-based, A549, cytoblot, luminescence, serum-stimulated, primary screen (AID 1158); details: 5 h, higher = more signal;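 note: serum-stimulated A549 lung adenocarcinoma cells; signal is phosphorylated S6 detected by cytoblot immunostaining with HRP secondary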
[18] = biological target: NADPH oxidase 2 (Homo sapiens) (UniProt P04839); assay: compounds shifting NOX2 Amplex Red fluorescence – cell-based, HEK293-NOX2, PMA-stimulated, NOX inhibitor project, primary screen (AID 1159); details: 45 min, higher = more signal, called active from +8 up or from −8 down; note: test concentration not given here
Sequence of NADPH oxidase 2 (Homo sapiens) (P04839 whole entry, looked up): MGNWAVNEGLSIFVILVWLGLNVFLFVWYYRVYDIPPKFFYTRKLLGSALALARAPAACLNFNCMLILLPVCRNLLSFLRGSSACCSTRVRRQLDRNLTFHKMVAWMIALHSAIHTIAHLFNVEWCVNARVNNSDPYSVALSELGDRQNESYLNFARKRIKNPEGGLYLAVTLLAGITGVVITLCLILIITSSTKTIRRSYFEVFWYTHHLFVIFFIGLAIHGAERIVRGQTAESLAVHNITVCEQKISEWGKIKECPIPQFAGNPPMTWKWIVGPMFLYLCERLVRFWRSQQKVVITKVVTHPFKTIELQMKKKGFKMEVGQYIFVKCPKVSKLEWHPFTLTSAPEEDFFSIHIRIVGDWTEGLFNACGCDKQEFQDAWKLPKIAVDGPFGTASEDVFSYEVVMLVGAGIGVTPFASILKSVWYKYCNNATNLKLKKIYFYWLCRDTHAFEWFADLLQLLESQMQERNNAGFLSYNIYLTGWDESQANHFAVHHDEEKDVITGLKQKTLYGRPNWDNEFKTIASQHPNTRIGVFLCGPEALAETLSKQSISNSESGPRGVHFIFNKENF

[19] = biological target: NADPH oxidase 4 (Homo sapiens) (UniProt Q9NPH5); assay: compounds shifting NOX4 Amplex Red fluorescence – cell-based, HEK293-NOX4, tetracycline-induced, NOX inhibitor project, primary screen (AID 1160); details: HEK293-NOX4, Amplex Red H2O2 fluorescence, 45 min; higher = more signal, called active from +8 up or from −8 down
Sequence of NADPH oxidase 4 (Homo sapiens) (Q9NPH5 whole entry, looked up): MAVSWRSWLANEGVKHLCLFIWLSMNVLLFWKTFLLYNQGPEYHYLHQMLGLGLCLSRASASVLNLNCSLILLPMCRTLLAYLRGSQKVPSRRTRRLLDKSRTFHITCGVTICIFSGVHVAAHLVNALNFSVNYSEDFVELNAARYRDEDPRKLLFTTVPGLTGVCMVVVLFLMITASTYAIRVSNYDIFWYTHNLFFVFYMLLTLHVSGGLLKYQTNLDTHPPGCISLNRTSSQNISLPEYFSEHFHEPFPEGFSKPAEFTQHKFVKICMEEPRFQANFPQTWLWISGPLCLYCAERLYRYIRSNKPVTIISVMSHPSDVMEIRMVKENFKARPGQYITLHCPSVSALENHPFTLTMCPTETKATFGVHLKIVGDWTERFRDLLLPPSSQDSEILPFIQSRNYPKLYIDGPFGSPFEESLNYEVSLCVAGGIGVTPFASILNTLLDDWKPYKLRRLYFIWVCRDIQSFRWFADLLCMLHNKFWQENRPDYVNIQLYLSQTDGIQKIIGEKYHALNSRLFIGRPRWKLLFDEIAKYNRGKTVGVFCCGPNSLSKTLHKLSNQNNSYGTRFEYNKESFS

[20] = biological target: NADPH oxidase 5 (Homo sapiens) (UniProt Q96PH1); assay: compounds shifting NOX5 Amplex Red fluorescence – cell-based, HEK293-NOX5, NOX inhibitor project, primary screen (AID 1161); details: HEK293-NOX5, ionomycin, 45 min, higher = more signal
Sequence of NADPH oxidase 5 (Homo sapiens) (Q96PH1 whole entry, looked up): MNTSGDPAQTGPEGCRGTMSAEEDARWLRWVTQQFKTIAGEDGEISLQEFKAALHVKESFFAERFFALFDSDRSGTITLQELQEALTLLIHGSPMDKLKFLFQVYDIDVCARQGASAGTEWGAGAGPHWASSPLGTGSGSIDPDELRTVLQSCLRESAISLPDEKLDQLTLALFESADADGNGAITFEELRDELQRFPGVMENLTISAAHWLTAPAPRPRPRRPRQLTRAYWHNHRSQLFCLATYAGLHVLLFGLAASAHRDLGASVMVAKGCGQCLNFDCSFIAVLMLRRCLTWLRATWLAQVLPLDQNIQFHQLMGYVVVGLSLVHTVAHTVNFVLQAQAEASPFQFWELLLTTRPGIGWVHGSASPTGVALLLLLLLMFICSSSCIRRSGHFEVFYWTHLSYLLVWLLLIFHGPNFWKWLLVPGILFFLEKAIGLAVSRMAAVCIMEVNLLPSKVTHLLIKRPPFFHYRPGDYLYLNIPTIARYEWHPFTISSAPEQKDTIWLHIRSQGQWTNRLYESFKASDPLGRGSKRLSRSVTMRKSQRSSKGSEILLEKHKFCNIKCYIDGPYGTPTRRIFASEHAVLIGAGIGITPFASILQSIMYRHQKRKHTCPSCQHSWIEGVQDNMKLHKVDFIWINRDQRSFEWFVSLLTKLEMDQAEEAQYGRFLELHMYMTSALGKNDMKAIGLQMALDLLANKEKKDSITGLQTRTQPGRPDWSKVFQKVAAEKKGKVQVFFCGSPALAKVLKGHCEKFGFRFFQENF

| Structure (SMILES) | composite z-score [1] | z-score [2] | z-score [3] | z-score [4] | z-score [5] | composite z-score [6] | composite z-score [7] | composite z-score [8] | composite z-score [9] | composite z-score [10] | z-score [11] | composite z-score [12] | z-score [13] | z-score [14] | z-score [15] | z-score [16] | z-score [17] | z-score [18] | z-score [19] | z-score [20] |
| --- | --- | --- | --- | --- | --- | --- | --- | --- | --- | --- | --- | --- | --- | --- | --- | --- | --- | --- | --- | --- |
| C=C(C(=O)CC[C@H](OC(=O)c1ccccc1-c1ccccc1C(=O)O)c1ccccc1OCCO)C(C)C | 0.121 | -0.594 (inactive) | -0.0112 (inactive) | 3.25 (inactive) | 1.19 (inactive) | -0.344 | 0.0569 | 0.659 | 0.34 | 1.49 | 0.342 (inactive) | -0.0573 | 6.14 (inactive) | 1.12 (inactive) | 2.1 (inactive) | 0.577 (inactive) | -0.549 | 2.97 (inactive) | -0.13 (inactive) | -1.51 |
| COCCOC(=O)N1C(=O)[C@@]2(c3cc(C#CC4(O)CCCCCC4)ccc31)[C@H](c1ccc(OCCO)cc1)N1[C@H](c3ccccc3)[C@H](c3ccccc3)OC(=O)[C@H]1[C@@H]2C(=O)Nc1nc2ccccc2s1 | 0.544 | -1.39 (inactive) | 0.3 (inactive) | -0.337 (inactive) | 0.138 (inactive) | 0.945 | 0.134 | 0.494 | 0.734 | 1.84 | -0.595 (inactive) | 0.718 | 2.53 (inactive) | 2.08 (inactive) | 0.834 (inactive) | 1.53 (inactive) | -0.652 | 0.549 (inactive) | 0.131 (inactive) | 1.94 |
| CC(C)C(CO)N1C(=O)[C@@H]2[C@H]3C(=O)OCC=C[C@H]3OC23C=CCN(C(C)(C)C)C(=O)[C@@H]13 (stereo not given in full) | -0.682 | -0.342 (inactive) | 0.947 (inactive) | 1.01 (inactive) | 0.412 (inactive) | -0.633 | -0.0762 | -1.59 | -0.934 | 0.54 | -0.875 (inactive) | -0.155 | 0.897 (inactive) | 0.226 (inactive) | 0.697 (inactive) | 0.0863 (inactive) | -0.154 | 0.997 (inactive) | 0.16 (inactive) | 1.92 |
| COCCOC(=O)N1C(=O)[C@@]2(c3cc(C#CCC(C(=O)OC)C(=O)OC)ccc31)[C@H](C(=O)NC[C@H](O)c1ccccc1)[C@H]1C(=O)O[C@H](c3ccccc3)[C@H](c3ccccc3)N1[C@@H]2c1ccc(O)cc1 | 0.247 | -1.1 (inactive) | -0.766 (inactive) | -0.191 (inactive) | -0.221 (inactive) | -0.003 | -0.0509 | -0.431 | 0.413 | 0.863 | -0.128 (inactive) | 0.0977 | 2.35 (inactive) | -0.27 (inactive) | 0.283 (inactive) | 0.27 (inactive) | 0.0648 | 1.71 (inactive) | 1.01 (inactive) | 1.84 |
| C=CCC(OC(C)=O)[C@@H]1[C@@H](N(Cc2ccc(-c3cccc(C(F)(F)F)c3)o2)C(=O)Cc2ccc(OC)cc2)c2cc(OCCCO)ccc2N1C(=O)Cc1ccc2ccccc2c1 (stereo not given in full) | -0.19 | -1.58 (inactive) | -0.787 (inactive) | 0.134 (inactive) | 0.376 (inactive) | -0.679 | -0.238 | -1.96 | -1.85 | 0.0678 | -0.597 (inactive) | 0.0026 | 0.572 (inactive) | 0.214 (inactive) | 1.83 (inactive) | 0.165 (inactive) | 0.258 | -1.6 (inactive) | -1.4 (inactive) | -1.11 |
| COCCOC(=O)N1C(=O)[C@@]2(c3cc(C#CC4=CCCCC4)ccc31)[C@H](c1ccc(O)cc1)N1[C@H](c3ccccc3)[C@H](c3ccccc3)OC(=O)[C@H]1[C@@H]2C(=O)NC[C@H](O)c1ccccc1 | 0.259 | -3.27 (inactive) | -0.354 (inactive) | -0.815 (inactive) | -0.369 (inactive) | 0.318 | 0.0227 | 0.184 | 1.29 | 1.27 | 0.289 (inactive) | 0.0406 | 1.8 (inactive) | 0.44 (inactive) | -0.164 (inactive) | 0.368 (inactive) | -0.147 | 1.5 (inactive) | 0.547 (inactive) | 1.55 |
| COc1ccc(C#Cc2ccc3c(c2)[C@]2(C(=O)N3)[C@H](C(=O)Nc3nc4ccccc4s3)[C@H]3C(=O)O[C@H](c4ccccc4)[C@H](c4ccccc4)N3[C@@H]2c2ccccc2OCCO)cc1 | 0.189 | -4.68 (inactive) | -0.939 (inactive) | -0.788 (inactive) | -0.369 (inactive) | 0.689 | 0.0569 | 0.076 | 0.0705 | 0.912 | 2.86 (inactive) | -0.118 | 2.32 (inactive) | 2.07 (inactive) | -0.279 (inactive) | -0.442 (inactive) | 0.81 | 1.91 (inactive) | -0.0532 (inactive) | 0.268 |
| CCOC(=O)C1=CCN(S(=O)(=O)c2ccc(C)cc2)C1c1ccccc1 (stereo not given) | 0.0881 | -3.3 (inactive) | 0.498 (inactive) | -0.284 (inactive) | -1.12 (inactive) | 0.388 | 0.141 | 0.355 | 0.302 | 0.598 | -1.44 (inactive) | 0.121 | 3.1 (inactive) | 0.8 (inactive) | -0.451 (inactive) | 0.806 (inactive) | -0.489 | 0.532 (inactive) | -1.38 (inactive) | -0.86 |
